The full ranking holds about 39,000 sequences; the median of “fluorescence intensity (a.u.)” is about 4,300, and the highest 2% start at about 39,000. Shown is part of a subset that was picked to be rich in the highest values.
These sequences were tested against T1, OsSMF1 (Oryza sativa, UniProt Q6ZLB0 1-436) (assay: protein-binding microarray (RPBM); PBS, 2% BSA, 51.3 ng/ul salmon testes DNA, 50 uM zinc acetate, 200 nM TF, 25 C, 1 h; high values mean tight binding). Conditions: protein: recombinant; tags: N-terminal polyhistidine and DsRed monomer fusion (pET32a); chain copies: 2; label: CyDye5-dUTP incorporated in the synthesized complementary strand; 3' TTTTT single-stranded linker to array surface; dsDNA, one strand shown.
T1 sequence: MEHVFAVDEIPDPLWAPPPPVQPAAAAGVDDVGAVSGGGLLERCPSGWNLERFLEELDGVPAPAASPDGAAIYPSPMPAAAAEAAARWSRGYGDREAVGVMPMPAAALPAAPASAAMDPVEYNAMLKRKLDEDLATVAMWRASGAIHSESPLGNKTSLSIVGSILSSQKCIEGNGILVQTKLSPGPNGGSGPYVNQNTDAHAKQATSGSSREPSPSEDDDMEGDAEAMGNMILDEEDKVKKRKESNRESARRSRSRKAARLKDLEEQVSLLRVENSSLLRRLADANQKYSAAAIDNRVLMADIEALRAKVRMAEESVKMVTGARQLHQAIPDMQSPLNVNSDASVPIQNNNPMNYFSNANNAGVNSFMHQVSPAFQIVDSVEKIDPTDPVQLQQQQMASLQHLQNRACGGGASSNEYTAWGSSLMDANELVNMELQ
Summary of the method: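 Using Ni–NTA, transcription factors fused N-terminally to polyhistidine and DsRed were purified after expression in E. coli BL21-CodonPlus. These were incubated at 200 nM with a blocked, double-stranded custom Agilent array for 1 h at 25 °C in a buffer containing 50 µM zinc acetate, and the array was washed. The binding signal is per-feature fluorescence intensity (arbitrary units) on an Axon 4000B scanner.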

Sequence | binding signal
ATCGAAGGCGAGAGCTCTTCTTCTTCCCCTCCTCCAAGCACGGAGTCACCTAGTGCAG | 60500 fluorescence intensity (a.u.)
TTATTTCTACTGCCACGTAGGTGCCACGTCAACGCCACGTCGGAGTCACCTAGTGCAG | 37400 fluorescence intensity (a.u.)
GTGTAGTTACCTTCTCGTAGGTGTCATCGAGGATGATGGCCGGAGTCACCTAGTGCAG | 3910 fluorescence intensity (a.u.)
GAGCTCCACCTCCTCGCGTGCCCACGCCATCCATGGCTTCCGGAGTCACCTAGTGCAG | 4500 fluorescence intensity (a.u.)
TTCATCCTATCACATCAAATATTTGGATACATACATGGAGCGGAGTCACCTAGTGCAG | 45500 fluorescence intensity (a.u.)
CCACGAACAGCTACACGTCTCCTTCTCCTTCTTCGATTTCCGGAGTCACCTAGTGCAG | 37400 fluorescence intensity (a.u.)
CTCCACCACGAGTCACGAGTCACGACCACCTCTCCGGTCTCGGAGTCACCTAGTGCAG | 4170 fluorescence intensity (a.u.)
ATTTCATCCTTATTAGGGCCTATTTGGAGCATTGGCAGGGCGGAGTCACCTAGTGCAG | 3750 fluorescence intensity (a.u.)
TTACAGGTGTTGTCATTTTATGTGACCGGTCAGACCGGGCCGGAGTCACCTAGTGCAG | 4510 fluorescence intensity (a.u.)
CGGGAGAGAGATCAGATGCGGCATGGCGTGGCCGTGGCGTCGGAGTCACCTAGTGCAG | 3380 fluorescence intensity (a.u.)
GACATCTGGAGGCGTCATGCAAGATGTCACATCCATAGAACGGAGTCACCTAGTGCAG | 3940 fluorescence intensity (a.u.)
ATATATTCTATGTGGTCTGCCCACACGCAAGCATGAGCTCCGGAGTCACCTAGTGCAG | 3740 fluorescence intensity (a.u.)
CACGGCCTCACCTCCCAGCCCGCGAGCACCGGCGGACGGACGGAGTCACCTAGTGCAG | 42400 fluorescence intensity (a.u.)
GTGGGCTTAGACGGCCCAGTCATGACCCTTTCATTTCGTGCGGAGTCACCTAGTGCAG | 3440 fluorescence intensity (a.u.)
AAGGTAGGTTGTAGAACTGATGATCTGTCAATGGTGAAATCGGAGTCACCTAGTGCAG | 4940 fluorescence intensity (a.u.)
CGGCAGCCACCTCCCCACTCCATCCTCTCGTCCCCTTTTACGGAGTCACCTAGTGCAG | 3870 fluorescence intensity (a.u.)
TGTCCATGGTTTGTTGCTGCTGCGGTGGCACCAGTGCTGCCGGAGTCACCTAGTGCAG | 7940 fluorescence intensity (a.u.)
CTTAATTAATTATACACACAAACATTCCCTCCAATGCATGCGGAGTCACCTAGTGCAG | 3760 fluorescence intensity (a.u.)
AGTATCTCTTTCACAAAAGCCTACGTCATCTTTAAATTAGCGGAGTCACCTAGTGCAG | 5060 fluorescence intensity (a.u.)
CGACTGAAGACTTGGACACGGTCAGTCTTTCTGCCGTGTTCGGAGTCACCTAGTGCAG | 5080 fluorescence intensity (a.u.)
GGGCCCCGCAGGCGCAGGCGCAGCGGTACGCCGTCGTCGGCGGAGTCACCTAGTGCAG | 54200 fluorescence intensity (a.u.)
ATTTCTAATGCCACGTTAACGCCACGTGGAAAGAAGACCGCGGAGTCACCTAGTGCAG | 17900 fluorescence intensity (a.u.)

Sequence | binding signal
TCCAGCTCTGAATTTCACTCTGCATGCATAAGTTGCAGGACGGAGTCACCTAGTGCAG | 48100 fluorescence intensity (a.u.)
ACCACTCTACCACAACCATTACGCTATCCGCCACGAGCAACGGAGTCACCTAGTGCAG | 3270 fluorescence intensity (a.u.)
TAGTACCTTTACTTTTCAGTTTTCACCCCATGTGGCATACCGGAGTCACCTAGTGCAG | 3620 fluorescence intensity (a.u.)
TAGAGAGCGGTTTTGCTGACGTGGCGTATACGTGACGGTACGGAGTCACCTAGTGCAG | 33100 fluorescence intensity (a.u.)
TGCTGAGTGAGTGATGAGTGTGCGAATGTGTGATCGATCGCGGAGTCACCTAGTGCAG | 3860 fluorescence intensity (a.u.)
CTTCAAGAAGGTTACGCTGACAGAACGGCGACAACGTCCGCGGAGTCACCTAGTGCAG | 3220 fluorescence intensity (a.u.)
CGAGTGCCACGCGTGCGCCCACCGCCACGTCACCGATCCCCGGAGTCACCTAGTGCAG | 53800 fluorescence intensity (a.u.)
GCTGTTGGTTGGTGCCACATCCCACGCTGCCATGCCATGCCGGAGTCACCTAGTGCAG | 4910 fluorescence intensity (a.u.)
TGACCTACTTGCACTTATAATTTATAGTATTATGATGTGTCGGAGTCACCTAGTGCAG | 3290 fluorescence intensity (a.u.)
ACATGGGGAAAACCAGGGACTAAAACTGTAATCAAACAGTCGGAGTCACCTAGTGCAG | 29500 fluorescence intensity (a.u.)
AATAGCTCTCTCCTCAGTCTCTCACGGCCTCATCACCACCCGGAGTCACCTAGTGCAG | 3170 fluorescence intensity (a.u.)
ATGGTTAGCATTAATCACTAATCACGTCATCATTAGTGCTCGGAGTCACCTAGTGCAG | 4040 fluorescence intensity (a.u.)
GAACGGTCAAATAGCCGTTAGTGCCACGTGGCGCCTTCCCCGGAGTCACCTAGTGCAG | 25100 fluorescence intensity (a.u.)
CGTAGAGGAATAACAATGGAACGTCATCCCTCTCTGTTCGCGGAGTCACCTAGTGCAG | 4120 fluorescence intensity (a.u.)
GCTTTGGAACTCCTTTAGATTATAATCCAACTCAATTCAACGGAGTCACCTAGTGCAG | 4590 fluorescence intensity (a.u.)
GGCAACAACGGCCTCCACCGCCATCACTCCGGCACCCTCACGGAGTCACCTAGTGCAG | 52200 fluorescence intensity (a.u.)
TCATCATCATCATCATTATTAAAGTAAATTTCAGAAAACTCGGAGTCACCTAGTGCAG | 21600 fluorescence intensity (a.u.)
AGCAGCGGGCTACAGATTTATAGCCAGCTGTAGCACGGATCGGAGTCACCTAGTGCAG | 33200 fluorescence intensity (a.u.)
AGTTCAAGAAAACTTTATATTCAAACAAGAAAATTGGGGCCGGAGTCACCTAGTGCAG | 40900 fluorescence intensity (a.u.)
TGTCCCCGCGCATCCGCGGACGTGGCTGGGCAACTGCTCGCGGAGTCACCTAGTGCAG | 8030 fluorescence intensity (a.u.)
TATGATTTTAAATTCGTCATACTCTAGTTAGCCTAGAAAACGGAGTCACCTAGTGCAG | 3430 fluorescence intensity (a.u.)

— article PMC7819943, “Rice protein-binding microarrays: a tool to detect cis-acting elements near promoter regions in rice”
